Paper PMC5540273 (PLoS ONE, 2017)

The compounds below were run on CDK9. Settings: concentration: 1 μM, replicates: in singlicate; n = 1.
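Note: KINOMEscan kinase panel screen.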

| SMILES | %Inh [%] |
| --- | --- |
| O=C(O)C(F)(F)F.O=C(O)C(F)(F)F.O=c1[nH]ccc2nc(N[C@@H]3CCCNC3)nc(Nc3ccc(S(=O)(=O)N4CCOCC4)cc3)c12 [GSK2177277] | 17 |
| Cc1ccc(C(=O)N2CC[C@@H](O)C2)cc1-n1c(C)cc(OCc2ccc(F)cc2F)c(Br)c1=O | 1 |
| Cl.c1ccc(-c2ccc3c(Nc4ccc5[nH]ccc5c4)ccnc3c2)nc1 [GW440138] | 0 |
| CCCCc1nn2ncccc2c1-c1ccnc(Nc2ccc(N3CCN(C)CC3)cc2)n1 [GW684941] | 0 |
| COc1ccc(Nc2nccc(NCCNC(=O)c3cc4ccccc4s3)n2)cc1 [GSK1379896] | 0 |
| COc1ccc(Nc2nccc(N3CCC(NC(=O)Nc4cccc(OC)c4)C3)n2)cc1 (stereo not shown) [GSK1379742] | 0 |
| O=C(Nc1ccccc1F)NC1CCN(c2ccnc(Nc3ccc(F)cc3)n2)CC1 [GSK1379800] | 0 |
| Cn1cc(-c2ccc3c(c2)CCN3C(=O)Cc2cccc(F)c2)c2c(N)ncnc21 [GSK2603358] | 7 |
| CCc1ccc(-c2ccc3c(c2)-c2c(cnn2C)S(=O)(=O)N3C)cc1 | 0 |
| COc1cc(Nc2nccc(-c3c(-c4cccc(NC(=O)c5c(F)cccc5F)c4)nn4ccccc34)n2)cc(OC)c1OC [GSK323521] | 0 |
| O=C(Nc1cccc(Oc2ccc3nc(NC(=O)C4CC4)cn3n2)c1)c1ccccc1C(F)(F)F | 0 |
| O=c1[nH]cc(-c2ccc(N3CCOCC3)cc2)c2sc(-c3cn[nH]c3)cc12 [GSK2276055] | 71 |
| Cc1cccc(Nc2nc(N[C@H]3CCNC3)ncc2C(N)=O)c1.Cl [GSK2197149] | 7 |
| Nc1ncc(-c2cccnc2)c2scc(-c3ccc4c(c3)CCN4C(=O)Cc3ccccc3)c12 [GSK683281] | 0 |
| Cl.Cl.NCC(C(=O)Nc1cc(Br)c(-c2ccnc3[nH]ccc23)s1)c1ccccc1 (stereo not shown) [GSK1269851] | 3 |
| Fc1ccc(-c2ncn(C3CCNCC3)c2-c2ccnc(Oc3ccc(-c4ccccc4)cc3)n2)cc1 [SB-245391] | 12 |
| Cl.c1ccc(-c2ccc3c(Nc4ccc5[nH]ncc5c4)ccnc3c2)nc1 [GW440137] | 11 |
| Cl.NC(=O)c1cccc(Nc2nccc(Nc3ccc(Oc4c(Cl)cccc4Cl)c(Cl)c3)n2)c1 [GW659009] | 0 |
| O=C(Nc1cccc(-c2nn3ncccc3c2-c2ccnc(Nc3ccccc3)n2)c1)c1c(F)cccc1F [GSK198271] | 4 |
| COC(=O)Nc1nc2ccc(Oc3ccc(NC(=O)Nc4cc(C(F)(F)F)ccc4F)cc3)cc2n1C.Cl [GW692089] | 0 |
| Oc1cc(Nc2ccnc3cc(I)ccc23)ccc1F [GW552771] | 0 |
| CC(C)c1nc(-c2cccc(NS(=O)(=O)c3c(F)cccc3F)c2F)c(-c2ccnc(Nc3ccc(N4CCOCC4)nc3)n2)s1 [GSK2008607] | 93 |
| CCn1c(-c2nonc2N)nc2c(C#CC(C)(C)O)nc(OC[C@H](N)c3ccccc3)cc21 [GSK943949] | 0 |
| CC(C)(C)c1ccc2nccc(Nc3cccc(O)c3)c2c1 [GW856795] | 0 |

Each compound was assayed on CDKL1. Settings: concentration: 1 μM, replicates: in singlicate; n = 1.

| SMILES | %Inh [%] |
| --- | --- |
| CN1CCN(CCCNc2nccc(-c3c(-c4ccc(F)cc4)nn4cc(C(F)(F)F)ccc34)n2)CC1 [GW621581] | 0 |
| C[C@@H]1CC[C@@H](C(=O)Nc2ccccc2)CN1c1cc(-c2ccc3c(N)n[nH]c3c2)nc(N)n1 [GSK2286062] | 0 |
| Cl.Cl.NCC(NCc1ccc(-c2ccnc3[nH]ccc23)s1)c1ccccc1 (stereo not shown) [GSK1321565] | 0 |
| Nc1n[nH]c2cnc(-c3ccccc3)cc12 [SB-642124] | 1 |
| COc1cccc(NC(=O)NC2CCN(c3ccnc(Nc4cc(OC)c(OC)c(OC)c4)n3)C2)c1 (stereo not shown) [GSK1379763] | 0 |
| COc1cccc(C(=O)Nc2cccc(Oc3ccc4nc(NC(=O)C5CC5)cn4n3)c2)c1 | 58 |
| c1ccc(-c2n[nH]cc2Nc2ccnc3ccccc23)nc1 [GW694077] | 3 |
| O=C(Nc1cccc(-c2nn3ccccc3c2-c2ccnc(Nc3cccc(C(F)(F)F)c3)n2)c1)c1c(F)cccc1F [GSK292658] | 0 |
| CSc1cccc2c(-c3ccncn3)c(-c3ccc(F)cc3)nn12 [GW514786] | 6 |
| COc1ccc(CNC(=O)NC2CCN(c3ccnc(Nc4ccc(F)cc4)n3)CC2)cc1 [GSK1379788] | 9 |
| COCCOCCOc1cc2ncc3c4ccc(C#N)cc4[nH]c3c2cc1OC | 56 |
| FC(F)(F)c1ccc(/C=C/c2cncnc2Nc2ccc3[nH]c(Cc4ccccc4)nc3c2)cc1 [GW709199] | 42 |
| COc1cc(Nc2nccc(N3CCC(NC(=O)Nc4cccc(C(C)=O)c4)C3)n2)cc(OC)c1OC (stereo not shown) [GSK1379753] | 17 |
| O=C(O)C(F)(F)F.O=C(O)C(F)(F)F.O=c1[nH]ccc2nc(N[C@@H]3CCCNC3)nc(Nc3ccc(S(=O)(=O)N4CCOCC4)cc3)c12 [GSK2177277] | 64 |
| Cc1ccc(C(=O)N2CC[C@@H](O)C2)cc1-n1c(C)cc(OCc2ccc(F)cc2F)c(Br)c1=O | 14 |
| Cl.c1ccc(-c2ccc3c(Nc4ccc5[nH]ccc5c4)ccnc3c2)nc1 [GW440138] | 0 |
| CCCCc1nn2ncccc2c1-c1ccnc(Nc2ccc(N3CCN(C)CC3)cc2)n1 [GW684941] | 22 |
| COc1ccc(Nc2nccc(NCCNC(=O)c3cc4ccccc4s3)n2)cc1 [GSK1379896] | 0 |
| COc1ccc(Nc2nccc(N3CCC(NC(=O)Nc4cccc(OC)c4)C3)n2)cc1 (stereo not shown) [GSK1379742] | 0 |

| SMILES | %Inh [%] |
| --- | --- |
| O=C(Nc1ccccc1F)NC1CCN(c2ccnc(Nc3ccc(F)cc3)n2)CC1 [GSK1379800] | 0 |
| Cn1cc(-c2ccc3c(c2)CCN3C(=O)Cc2cccc(F)c2)c2c(N)ncnc21 [GSK2603358] | 6 |
| CCc1ccc(-c2ccc3c(c2)-c2c(cnn2C)S(=O)(=O)N3C)cc1 | 0 |
| COc1cc(Nc2nccc(-c3c(-c4cccc(NC(=O)c5c(F)cccc5F)c4)nn4ccccc34)n2)cc(OC)c1OC [GSK323521] | 6 |
| O=C(Nc1cccc(Oc2ccc3nc(NC(=O)C4CC4)cn3n2)c1)c1ccccc1C(F)(F)F | 43 |
| O=c1[nH]cc(-c2ccc(N3CCOCC3)cc2)c2sc(-c3cn[nH]c3)cc12 [GSK2276055] | 11 |
| Cc1cccc(Nc2nc(N[C@H]3CCNC3)ncc2C(N)=O)c1.Cl [GSK2197149] | 12 |
| Nc1ncc(-c2cccnc2)c2scc(-c3ccc4c(c3)CCN4C(=O)Cc3ccccc3)c12 [GSK683281] | 26 |
| Cl.Cl.NCC(C(=O)Nc1cc(Br)c(-c2ccnc3[nH]ccc23)s1)c1ccccc1 (stereo not shown) [GSK1269851] | 20 |
| Fc1ccc(-c2ncn(C3CCNCC3)c2-c2ccnc(Oc3ccc(-c4ccccc4)cc3)n2)cc1 [SB-245391] | 28 |
| Cl.c1ccc(-c2ccc3c(Nc4ccc5[nH]ncc5c4)ccnc3c2)nc1 [GW440137] | 7 |
| Cl.NC(=O)c1cccc(Nc2nccc(Nc3ccc(Oc4c(Cl)cccc4Cl)c(Cl)c3)n2)c1 [GW659009] | 0 |
| O=C(Nc1cccc(-c2nn3ncccc3c2-c2ccnc(Nc3ccccc3)n2)c1)c1c(F)cccc1F [GSK198271] | 3 |
| COC(=O)Nc1nc2ccc(Oc3ccc(NC(=O)Nc4cc(C(F)(F)F)ccc4F)cc3)cc2n1C.Cl [GW692089] | 2 |
| Oc1cc(Nc2ccnc3cc(I)ccc23)ccc1F [GW552771] | 0 |
| CC(C)c1nc(-c2cccc(NS(=O)(=O)c3c(F)cccc3F)c2F)c(-c2ccnc(Nc3ccc(N4CCOCC4)nc3)n2)s1 [GSK2008607] | 54 |
| CCn1c(-c2nonc2N)nc2c(C#CC(C)(C)O)nc(OC[C@H](N)c3ccccc3)cc21 [GSK943949] | 0 |
| CC(C)(C)c1ccc2nccc(Nc3cccc(O)c3)c2c1 [GW856795] | 8 |
